The structures appear in SMILES notation. Screen size: about 360,000 compounds; about 160 (0.044%) were called active. Only a selection was taken, and actives are over-represented in it overall. Unmarked numbers belong to inactive results. No stated cut-off is given here; in the data, active means survival enhancement above about 18%; inactive means the rest.

This assay is described as follows: enhancers of single-cell hiPSC survival, primary screen, ATPlite luminescence (AID 602274).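 Further: cells exposed to compounds for 16 hours before the ATP read.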 The following applies: at 20 µM, stronger effect = higher value, 100% = ROCK inhibitor wells, 0% = DMSO. (In general: Cellular ATP, detected with luciferase, serves as a proxy for viable cell number.)
On to `CN1CCN(C(=O)c2cnn(-c3ccccc3)c2NC(=O)c2ccc([N+](=O)[O-])cc2)CC1`, for which the survival enhancement is 0.5%.

For the molecule `Cc1ccc(NC(=O)c2cnc(SCC(=O)NCC3CCCO3)n(C)c2=O)cc1` (configuration not stated), the survival enhancement is 1.7%.

Consider `CCCCNC(=O)CCn1nc(-c2ccc(Cl)cc2)ccc1=O`, for which the survival enhancement is 0%.

As for `CCC(=O)c1ccc(OCC(O)CN2C(=O)NC(C)(C)C2=O)cc1` (configuration not stated), the survival enhancement is 0.2%.

For the molecule `CC(C)(C)NC(=O)Cn1nnc(-c2ccccc2Cl)n1`, the survival enhancement is 1%.

As for `COc1cc(CO)c(C2(CO)CCCC2)cc1OC`, the survival enhancement was 3.1%.

As for `Cc1ccc(S(=O)(=O)N2CCN(C(=O)COC(=O)/C=C/c3cccc(Cl)c3)CC2)c(C)c1`, the survival enhancement was -0.9%.

In the case of `Cc1ccc(OS(=O)Nc2cccc3nccnc23)cc1` (configuration not stated), the survival enhancement was 1.2%.

Take `CN(Cc1ccc(C(F)(F)F)cc1)C(=O)[C@H]1O[C@@H](n2cnc3c(N)ncnc32)[C@H](O)[C@@H]1O`: the survival enhancement is 20.3% (active).

As to `C=CCSc1nc(Cc2ccc(Cl)cc2)nc2ccccc12`, the survival enhancement is -1.7%.

For the molecule `O=C(O)c1ccc(NS(=O)(=O)c2ccc3c(c2)C(=O)c2cc(S(=O)(=O)Nc4ccc(C(=O)O)cc4)ccc2-3)cc1`, the survival enhancement was 4.4%.

As to `CNC(=O)c1nnc(Cc2ccc(Cl)cc2)o1`, the survival enhancement is 0.3%.

Regarding `CC(C)CCOc1ccc(C(=O)Nc2cc(S(=O)(=O)N3CCOCC3)ccc2N2CCOCC2)cc1`, the survival enhancement is -2.4%.

Regarding `O=C(CCCN1C(=O)c2ccccc2C1=O)Oc1ccc(Cl)cc1`, the survival enhancement was 3.7%.

With `COCCNC(=S)c1ccc(OC)cc1`, the survival enhancement is 5.9%.

With `CCC(Cc1ccccc1)NC(=O)C1CCCCC1` (configuration not stated), the survival enhancement was -0.3%.

For the molecule `CCOC(=O)c1ccn(-c2nc(-c3ccco3)cc(C(F)(F)F)n2)n1`, the survival enhancement is -0.8%.

Take `O=C(Nc1ccncc1)c1ccccc1[N+](=O)[O-]`: the survival enhancement is 28.4% (active).

Turning to `CC(=O)NNC1=Nc2ccccc2N(C)C(C)C1` (configuration not stated), the survival enhancement is -0.5%.

As for `O=C(Nc1ccc(N2CCN(C(=O)c3ccccc3)CC2)c(Cl)c1)c1ncn[nH]1`, the survival enhancement is 0.4%.

As for `O=C(Nc1ccc(OC(F)(F)F)cc1)c1ccc2c(c1)no[n+]2[O-]`, the survival enhancement is -0.6%.

For the molecule `CCc1c(C)sc(NC(=O)c2cccs2)c1C(N)=O`, the survival enhancement was -1.4%.

`C1=C(N2CCOCC2)/C(=C/c2nc3ccccc3[nH]2)CC1`: the survival enhancement is 3.5%.

For `COCCC(=O)N1CCC(Oc2ccc(C(=O)NCc3ccon3)cc2)CC1`, the survival enhancement is -0.4%.

Regarding `COC(=O)CCSc1cc([N+](=O)[O-])cc2c1c(C1OCCS1)nn2-c1ccccc1` (configuration not stated), the survival enhancement is 19.1% (active).

`O=C(c1cccs1)N1C[C@H](n2cc(C3CC3)nn2)[C@@H](O)C[C@@H]1c1ccccc1`: the survival enhancement is -0.3%.

With `Cc1ccc(S(=O)(=O)N2CCOCC2)cc1NC(=O)COC(=O)c1cnccn1`, the survival enhancement is -1.4%.
